From PubChem BioAssay (Tox21)
Results filed as inconclusive are left out. The source made the active and inactive calls. Unless noted, calls follow the shape of the dose curve; as a rule, active = well fitted curve in the direction sought with a large enough effect in the repeat runs; inconclusive = weak or mixed curves; inactive = no such curve, though single readings can be large; an effect the other way counts as inactive or inconclusive.

How the values were obtained:
[1] = qHTS assay to identify small molecule antagonists of the glucocorticoid receptor (GR) signaling pathway - cell viability counter screen (AID 720693); also: nearly all actives have a fitted effect of over 55% in size
[2] = qHTS assay for identifying genotoxic compounds that show differential cytotoxicity against isogenic chicken DT40 cell lines with known DNA damage response pathways - wild type cell line (AID 743012); also: nearly all actives have a fitted effect of over 60% in size; also: potency is read from the fitted curve at half-maximal effect
Method in brief: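 Viability by ATP luminescence (CellTiter-Glo, 30 min RT) after 40 h compound treatment at 37 C/5% CO2, using 300 parental DNA repair-proficient DT40 cells per well.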

[3] = qHTS assay for identifying genotoxic compounds that show differential cytotoxicity against isogenic chicken DT40 cell lines with known DNA damage response pathways - Rev3 mutant cell line (AID 743014); also: nearly all actives have a fitted effect of over 55% in size; also: potency is read from the fitted curve at half-maximal effect
[4] = qHTS assay for identifying genotoxic compounds that show differential cytotoxicity against isogenic chicken DT40 cell lines with known DNA damage response pathways - Rad54/Ku70 mutant cell line (AID 743015); also: nearly all actives have a fitted effect of over 60% in size; also: potency is read from the fitted curve at half-maximal effect
[5] = qHTS assay to identify small molecule antagonists of the androgen receptor (AR) signaling pathway - cell viability counter screen (AID 743033; also: nearly all actives have a fitted effect of over 45% in size)
[6] = qHTS assay to identify small molecule antagonists of the androgen receptor (AR) signaling pathway using the MDA cell line - cell viability counter screen (AID 743041; also: nearly all actives have a fitted effect of over 45% in size)
Method in brief: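 In this qHTS counter assay, fluorescence intensity after CellTiter-Fluor addition indicated viability of MDA-kb2 AR-luc cells given compounds and R1881 for 16 h at 37C.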

[7] = qHTS assay to identify small molecule antagonists of the thyroid receptor (TR) signaling pathway - cell viability counter screen (AID 743064); also: nearly all actives have a fitted effect of over 50% in size; also: potency is read from the fitted curve at half-maximal effect
Method in brief: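 Compounds were tested on GH3.TRE-Luc cells in the presence of T3 at 1 nM final. Following 23.5 h at 37 °C, cell viability was quantified by CellTiter-Fluor.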

[8] = molecular target: Androgen receptor (Homo sapiens) (UniProt P10275); test: qHTS assay to identify small molecule agonists of the androgen receptor (AR) signaling pathway using the MDA cell line (AID 743040; also: nearly all actives have a fitted effect of over 20% in size)
Chain of Androgen receptor (Homo sapiens) (P10275 whole entry, looked up): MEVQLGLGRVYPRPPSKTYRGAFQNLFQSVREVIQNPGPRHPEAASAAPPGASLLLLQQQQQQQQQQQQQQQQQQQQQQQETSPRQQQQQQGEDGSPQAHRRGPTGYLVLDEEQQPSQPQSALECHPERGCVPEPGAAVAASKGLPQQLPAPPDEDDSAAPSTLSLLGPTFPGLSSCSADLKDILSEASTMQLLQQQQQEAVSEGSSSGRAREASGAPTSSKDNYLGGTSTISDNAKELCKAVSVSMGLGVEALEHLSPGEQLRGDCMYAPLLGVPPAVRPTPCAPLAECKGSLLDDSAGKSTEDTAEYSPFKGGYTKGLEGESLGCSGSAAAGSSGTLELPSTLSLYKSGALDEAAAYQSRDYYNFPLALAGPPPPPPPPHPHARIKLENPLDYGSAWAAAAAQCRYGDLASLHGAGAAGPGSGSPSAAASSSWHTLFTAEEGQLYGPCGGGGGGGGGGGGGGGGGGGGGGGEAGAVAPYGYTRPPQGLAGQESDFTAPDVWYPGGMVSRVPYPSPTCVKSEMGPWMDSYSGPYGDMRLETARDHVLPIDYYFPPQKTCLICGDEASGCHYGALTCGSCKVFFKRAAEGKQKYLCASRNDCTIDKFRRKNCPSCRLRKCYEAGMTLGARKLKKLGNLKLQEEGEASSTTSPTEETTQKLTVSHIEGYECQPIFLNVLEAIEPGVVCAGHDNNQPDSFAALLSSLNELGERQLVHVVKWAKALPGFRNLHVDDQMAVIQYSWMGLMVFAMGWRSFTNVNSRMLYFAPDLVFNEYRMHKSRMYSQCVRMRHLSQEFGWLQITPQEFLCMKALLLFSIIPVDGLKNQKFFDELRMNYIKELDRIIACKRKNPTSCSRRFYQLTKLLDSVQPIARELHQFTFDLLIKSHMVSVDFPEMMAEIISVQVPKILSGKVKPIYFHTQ
Method in brief: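 Cell-based luciferase reporter: MDA-kb2, MMTV promoter (AR + GR response elements). 16 h compound exposure at 37C; ONE-Glo, 30 min RT, luminescence.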

[9] = molecular target: Androgen receptor (Homo sapiens) (UniProt P10275); test: qHTS assay to identify small molecule antagonists of the androgen receptor (AR) signaling pathway using the MDA cell line (AID 743042; also: nearly all actives have a fitted effect of over 55% in size; also: potency is read from the fitted curve at half-maximal effect)
Method in brief: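 MDA-kb2 cells (human breast carcinoma, stably carrying an MMTV-luciferase reporter responsive to AR and GR) were plated at 3,000 cells/well and preincubated 5 hr at 37C, then given compound plus R1881 agonist for 16 h. ONE-Glo luminescence was read.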

[10] = molecular target: Androgen receptor (Homo sapiens) (UniProt P10275); test: qHTS assay to identify small molecule agonists of the androgen receptor (AR) signaling pathway (AID 743036; active = well fitted activation curve with a large enough effect in the signal ratio in the repeat runs, with a control signal flat, not every such curve was filed as active; the % refers to the signal ratio)
Method in brief: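 Beta-lactamase under UAS control, stably integrated in HEK293 GripTite cells, reports receptor activation. After 16 h compound treatment, cells received FRET substrate for 2 h at room temperature before fluorescence reading.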

Measured: Potency

NC(=O)OCCCc1ccccc1
inactive: [1] | [5] | [6] | [7]
active: [2] 13.3 µM | [3] 11.9 µM | [4] 29.8 µM

CC(=O)OCC1=C(C(=O)O)N2C(=O)[C@@H](N)[C@H]2SC1
not listed: [8] | [9] | [10]
inactive: all other assays above

NNC(N)=O
not listed: [8] | [9] | [10]
inactive: all other assays above

ClCCCCCCCl
not listed: [8] | [9] | [10]
inactive: all other assays above

CCCN1CCC[C@@H]2Cc3[nH]ncc3C[C@H]21
not listed: [8] | [9] | [10]
inactive: all other assays above

CC(C)(C)C(=O)C(Cl)Cl
not listed: [8] | [9] | [10]
inactive: all other assays above

O=C(O)C(Cl)Br (configuration not stated)
not listed: [8] | [9] | [10]
inactive: all other assays above

Clc1nc(Cl)nc(Nc2ccccc2Cl)n1
inactive: [1] | [2] | [3] | [4] | [5] | [7]

N[C@@H](Cc1ccc(Oc2cc(I)c(O)c(I)c2)c(I)c1)C(=O)O
inactive: [1] | [2] | [3] | [4] | [5] | [7]

O=C(Cl)c1ccccc1
not listed: [8] | [9] | [10]
inactive: all other assays above

CCOc1cc(OP(=S)(OC)OC)nc(CC)n1
not listed: [8] | [9] | [10]
inactive: all other assays above

ClCOCCl
inactive: [1] | [2] | [3] | [4] | [5] | [7]

CCCCCCCCBr
not listed: [8] | [9] | [10]
inactive: all other assays above

CCC1(c2cccc(O)c2)CCCCN(C)C1 (configuration not stated)
inactive: [1] | [2] | [3] | [4] | [5] | [7]

CC(C)[N+](C)(CCC(C(N)=O)(c1ccccc1)c1ccccc1)C(C)C
inactive: [1] | [2] | [3] | [4] | [5] | [7]

COc1ccc(CN2CCNCC2)c(OC)c1OC
not listed: [8] | [9] | [10]
inactive: all other assays above

CCC1(CC)C(=O)C=CNC1=O
inactive: [1] | [2] | [3] | [4] | [5] | [7]

O=C1CCCCC1Cl (configuration not stated)
not listed: [8] | [9] | [10]
inactive: all other assays above

CC(O)CCl (configuration not stated)
inactive: [1] | [2] | [3] | [4] | [5] | [7]

ClC(Cl)(Cl)Cl
not listed: [8] | [9] | [10]
inactive: all other assays above

C/C=C/CC#N
not listed: [8] | [9] | [10]
inactive: all other assays above

CCC(=O)c1ccc(Cl)cc1
not listed: [8] | [9] | [10]
inactive: all other assays above

CC(Cc1ccccc1)NCCn1cnc2c1c(=O)n(C)c(=O)n2C (configuration not stated)
active: [2] 67.7 µM
inactive: [1] | [3] | [5]

Cc1ccc(S(=O)(=O)N[C@@H](CCCCN)C(=O)CCl)cc1
active: [2] 5.96 µM | [3] 10.6 µM | [4] 10.6 µM | [9] 23.7 µM | [7] 16.8 µM
inactive: [1] | [8]

COC(=O)[C@@H](N)CCCN/C(N)=N/[N+](=O)[O-]
inactive: [1] | [2] | [3] | [4] | [6] | [7]

CNC(=O)O/N=C(/CSC)C(C)(C)C
not listed: [3]
inactive: all other assays above

CCC1(c2ccccc2)C(=O)N(COC)C(=O)N(COC)C1=O
not listed: [3] | [7]
inactive: all other assays above

C=C(Cl)CSC(=S)N(CC)CC
inactive: [1] | [5] | [6]
active: [2] 33.5 µM | [4] 53 µM

C#CC(C)(C)O
inactive: [1] | [2] | [4] | [5] | [6] | [7]

CC(C)N(Cc1ccccc1)C(=O)C(C)(C)C
active: [2] 61.1 µM | [3] 68.6 µM
not listed: [4] | [6]
inactive: all other assays above

O=P(O)(O)CN(CP(=O)(O)O)CP(=O)(O)O
inactive: [1] | [2] | [4] | [5] | [6] | [7]

CN(C)CCc1c[nH]c2cccc(OP(=O)(O)O)c12
inactive: [1] | [2] | [4] | [5] | [6] | [7]

CNC(=O)Oc1ccccc1C(C)C
not listed: [3]
inactive: all other assays above

Cc1ccc2c(c1)C1CN(C)CCC1N2 (configuration not stated)
inactive: [1] | [2] | [4] | [5] | [7]

Cc1cccc2sc3nncn3c12
inactive: [1] | [2] | [4] | [5] | [6] | [7]

COc1cccc([C@@]2(O)CCCC[C@@H]2CN(C)C)c1
not listed: [3]
inactive: all other assays above

N#CN=C1SCCN1Cc1ccc(Cl)nc1
inactive: [1] | [2] | [3] | [5] | [6]

CCOC(=O)COc1ccc(Cl)cc1Cl
inactive: [1] | [2] | [4] | [5] | [7]

Cn1c(CCCC(=O)O)nc2cc(N(CCCl)CCCl)ccc21
inactive: [1] | [5] | [7]
active: [2] 26.6 µM | [3] 3.35 µM

CCN(CCO)CCO
inactive: [1] | [2] | [4] | [5] | [6] | [7]

CCCCCCCC(=O)Cl
inactive: [1] | [2] | [4] | [5] | [6] | [7]

Nc1c(Cl)c(F)nc(OCC(=O)O)c1Cl
not listed: [3] | [10]
inactive: all other assays above

[O-][Br+2]([O-])O
not listed: [3] | [6] | [10]
inactive: all other assays above

O=C(CCl)NCO
inactive: [1] | [2] | [3] | [4] | [7]

O=C(O)C(Br)(Br)Br
inactive: [1] | [2] | [4] | [5] | [6] | [7]

CCC(C(N)=O)N1CCCC1=O (configuration not stated)
inactive: [1] | [2] | [4] | [5] | [6]

COc1cc(CC(C)N)cc(OC)c1OC (configuration not stated)
inactive: [1] | [2] | [3] | [4] | [5] | [7]

CCC(C)(C#N)N=NC(C)(C#N)CC (configuration not stated)
not listed: [3] | [6]
inactive: all other assays above

CS(=O)(=O)Cl
inactive: [1] | [2] | [4] | [5] | [6] | [7]

CCN[C@H](C)Cc1cccc(C(F)(F)F)c1
active: [2] 60.9 µM | [4] 54.3 µM
inactive: [1] | [5] | [6]

CC(C)C(C)(N)C#N (configuration not stated)
inactive: [1] | [2] | [3] | [4] | [5] | [7]

O=C(Cl)/C=C/C(=O)Cl
not listed: [3] | [7]
inactive: all other assays above

CCc1cc(OC)c(C[C@H](C)N)cc1OC
active: [2] 63.7 µM | [4] 63.7 µM
inactive: [1] | [5]

O=C/C=C/c1ccco1
not listed: [3]
inactive: all other assays above

O=[N+]([O-])CCO
inactive: [1] | [2] | [4] | [5] | [7]

O=C(O)CBr
inactive: [1] | [2] | [4] | [5] | [6] | [7]

BrCC1CO1 (configuration not stated)
inactive: [1] | [2] | [4] | [5] | [6] | [7]

ClCCCCl
inactive: [1] | [2] | [4] | [5] | [6] | [7]

NCC1(CC(=O)O)CCCCC1
inactive: [1] | [2] | [3] | [4] | [6] | [7]

Cn1c(N)nc2c3cccnc3ccc21
inactive: [1] | [2] | [4] | [5] | [6]
active: [7] 26 µM

CC(Cl)(Cl)Cl
inactive: [1] | [2] | [3] | [4] | [5] | [7]

CC(C)(O)C(Cl)(Cl)Cl
inactive: [1] | [2] | [3] | [5] | [6]

CCOC(=O)N(C)N=O
inactive: [1] | [2] | [5] | [6] | [7]
